# From the supplement of paper PMC11001985
# Unmarked numbers belong to inactive results.
# Compound: C#CCNC(=O)CCSSCCC(=O)NCCc1ccc(C=O)c(C=O)c1
# Assay: lysine labeling ratio R10:1 (500 µM / 50 µM probe), SILAC-ABPP in living cells; higher = lower intrinsic lysine reactivity toward the probe, active = 2 or less
# Settings: HeLa; probe concentrations 500 vs 50 µM
# Summary of the method: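 In PBS at room temperature, living HeLa cells grown with SILAC light or heavy labels were treated with 50 µM or 500 µM of an alkyne-tagged, disulfide-linked lysine probe, with label swaps in both directions. Analysis was by LC-MS/MS on a TIMS-TOF Pro after click to biotin-azide, neutravidin capture and DTT release. For each lysine, R is the median across forward and reverse replicates of the filtered median high-probe/low-probe MS1 peptide ratio, capped at 20.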
# UniProt P21333, sequence (P21333 whole entry): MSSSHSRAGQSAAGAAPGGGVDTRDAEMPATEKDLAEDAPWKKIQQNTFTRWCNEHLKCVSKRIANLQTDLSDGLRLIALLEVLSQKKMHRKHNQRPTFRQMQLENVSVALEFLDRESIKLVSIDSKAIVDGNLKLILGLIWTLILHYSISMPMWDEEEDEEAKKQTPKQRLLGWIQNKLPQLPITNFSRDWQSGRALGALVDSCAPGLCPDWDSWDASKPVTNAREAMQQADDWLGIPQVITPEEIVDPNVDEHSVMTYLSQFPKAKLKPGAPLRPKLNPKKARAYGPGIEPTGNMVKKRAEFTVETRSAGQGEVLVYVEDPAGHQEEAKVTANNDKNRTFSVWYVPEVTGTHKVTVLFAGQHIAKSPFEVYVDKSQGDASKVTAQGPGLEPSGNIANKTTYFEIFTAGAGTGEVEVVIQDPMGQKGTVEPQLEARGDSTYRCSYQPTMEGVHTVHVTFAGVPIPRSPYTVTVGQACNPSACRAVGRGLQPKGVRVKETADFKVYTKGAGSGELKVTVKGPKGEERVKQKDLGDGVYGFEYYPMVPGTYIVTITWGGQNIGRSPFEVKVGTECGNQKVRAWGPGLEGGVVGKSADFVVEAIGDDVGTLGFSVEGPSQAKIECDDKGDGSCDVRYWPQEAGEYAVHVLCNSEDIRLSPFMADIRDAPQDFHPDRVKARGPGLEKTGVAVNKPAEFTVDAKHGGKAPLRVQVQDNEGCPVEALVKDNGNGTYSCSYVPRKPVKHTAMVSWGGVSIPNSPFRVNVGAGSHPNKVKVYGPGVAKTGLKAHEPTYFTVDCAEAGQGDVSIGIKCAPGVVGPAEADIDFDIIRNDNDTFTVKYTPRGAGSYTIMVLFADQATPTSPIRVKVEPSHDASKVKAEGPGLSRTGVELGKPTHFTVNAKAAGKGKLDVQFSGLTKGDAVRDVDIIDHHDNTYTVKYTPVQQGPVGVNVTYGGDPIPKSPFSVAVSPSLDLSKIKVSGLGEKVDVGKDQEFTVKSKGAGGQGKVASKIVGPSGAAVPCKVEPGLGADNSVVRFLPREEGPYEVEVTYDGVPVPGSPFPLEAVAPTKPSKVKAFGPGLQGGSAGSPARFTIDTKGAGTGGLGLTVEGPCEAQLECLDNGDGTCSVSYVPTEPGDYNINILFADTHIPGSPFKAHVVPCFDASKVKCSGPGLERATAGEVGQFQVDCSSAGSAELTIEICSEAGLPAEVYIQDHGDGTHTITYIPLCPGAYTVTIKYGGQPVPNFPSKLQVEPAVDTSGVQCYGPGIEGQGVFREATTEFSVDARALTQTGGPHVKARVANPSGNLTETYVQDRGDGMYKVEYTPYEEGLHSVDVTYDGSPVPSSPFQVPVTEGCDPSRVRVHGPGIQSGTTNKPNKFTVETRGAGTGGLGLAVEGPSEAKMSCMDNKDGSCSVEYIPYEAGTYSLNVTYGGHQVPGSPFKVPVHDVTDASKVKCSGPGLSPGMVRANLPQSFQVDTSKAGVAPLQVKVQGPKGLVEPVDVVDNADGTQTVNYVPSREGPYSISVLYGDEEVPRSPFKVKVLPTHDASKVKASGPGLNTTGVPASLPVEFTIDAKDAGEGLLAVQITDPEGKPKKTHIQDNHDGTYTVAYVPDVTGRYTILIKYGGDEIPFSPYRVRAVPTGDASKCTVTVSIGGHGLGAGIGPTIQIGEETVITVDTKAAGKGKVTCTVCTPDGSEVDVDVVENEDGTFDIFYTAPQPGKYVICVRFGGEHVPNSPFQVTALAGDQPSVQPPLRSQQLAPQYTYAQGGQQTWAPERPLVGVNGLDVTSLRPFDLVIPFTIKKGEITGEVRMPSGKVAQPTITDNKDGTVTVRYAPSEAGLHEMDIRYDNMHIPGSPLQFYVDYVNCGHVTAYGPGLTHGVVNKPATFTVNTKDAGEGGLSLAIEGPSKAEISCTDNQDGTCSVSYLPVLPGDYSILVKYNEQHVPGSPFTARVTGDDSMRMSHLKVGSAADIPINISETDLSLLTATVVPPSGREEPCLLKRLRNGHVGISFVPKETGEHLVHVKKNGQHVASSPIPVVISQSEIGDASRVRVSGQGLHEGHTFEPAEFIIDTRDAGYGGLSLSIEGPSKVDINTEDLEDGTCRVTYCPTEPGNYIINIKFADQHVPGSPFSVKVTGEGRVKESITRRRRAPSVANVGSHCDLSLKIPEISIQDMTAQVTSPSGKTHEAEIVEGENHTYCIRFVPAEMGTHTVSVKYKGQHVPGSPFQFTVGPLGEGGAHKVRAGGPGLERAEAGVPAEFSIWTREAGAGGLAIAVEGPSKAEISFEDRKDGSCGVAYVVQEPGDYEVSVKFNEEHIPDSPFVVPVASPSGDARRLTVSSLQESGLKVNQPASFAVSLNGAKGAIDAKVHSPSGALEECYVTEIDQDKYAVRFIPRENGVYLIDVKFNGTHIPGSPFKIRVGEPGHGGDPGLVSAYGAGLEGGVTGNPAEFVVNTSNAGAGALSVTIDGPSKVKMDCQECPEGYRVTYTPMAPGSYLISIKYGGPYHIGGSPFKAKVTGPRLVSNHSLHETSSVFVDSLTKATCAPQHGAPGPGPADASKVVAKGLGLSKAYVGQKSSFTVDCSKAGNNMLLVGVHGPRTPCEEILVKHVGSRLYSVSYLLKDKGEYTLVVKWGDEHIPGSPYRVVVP
# UniProt O95573, sequence (O95573 whole entry): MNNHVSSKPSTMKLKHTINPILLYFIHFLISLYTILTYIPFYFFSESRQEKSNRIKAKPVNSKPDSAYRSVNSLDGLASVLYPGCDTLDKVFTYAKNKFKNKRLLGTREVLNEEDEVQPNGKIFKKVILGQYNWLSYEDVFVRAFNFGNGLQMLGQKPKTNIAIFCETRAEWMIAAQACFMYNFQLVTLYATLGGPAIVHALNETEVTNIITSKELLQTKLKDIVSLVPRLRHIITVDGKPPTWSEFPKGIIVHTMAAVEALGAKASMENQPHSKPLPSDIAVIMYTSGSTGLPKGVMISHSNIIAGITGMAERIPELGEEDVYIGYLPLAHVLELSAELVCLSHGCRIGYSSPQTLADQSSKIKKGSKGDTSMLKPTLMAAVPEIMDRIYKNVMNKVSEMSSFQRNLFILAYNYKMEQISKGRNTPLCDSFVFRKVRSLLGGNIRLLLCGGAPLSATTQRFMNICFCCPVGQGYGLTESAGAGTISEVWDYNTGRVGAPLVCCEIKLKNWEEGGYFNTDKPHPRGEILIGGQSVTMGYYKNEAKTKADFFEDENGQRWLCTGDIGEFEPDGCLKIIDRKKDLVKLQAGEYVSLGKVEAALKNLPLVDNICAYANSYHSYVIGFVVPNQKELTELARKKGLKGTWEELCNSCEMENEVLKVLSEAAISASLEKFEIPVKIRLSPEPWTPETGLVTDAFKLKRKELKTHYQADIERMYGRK
# UniProt P61106, sequence (P61106 whole entry, looked up): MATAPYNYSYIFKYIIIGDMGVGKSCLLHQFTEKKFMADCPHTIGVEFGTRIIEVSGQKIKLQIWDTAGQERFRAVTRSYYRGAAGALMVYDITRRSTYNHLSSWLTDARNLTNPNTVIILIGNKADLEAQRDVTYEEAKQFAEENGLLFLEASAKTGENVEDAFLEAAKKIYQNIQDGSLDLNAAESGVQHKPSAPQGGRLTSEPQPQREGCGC
# UniProt P30101, sequence (P30101 whole entry): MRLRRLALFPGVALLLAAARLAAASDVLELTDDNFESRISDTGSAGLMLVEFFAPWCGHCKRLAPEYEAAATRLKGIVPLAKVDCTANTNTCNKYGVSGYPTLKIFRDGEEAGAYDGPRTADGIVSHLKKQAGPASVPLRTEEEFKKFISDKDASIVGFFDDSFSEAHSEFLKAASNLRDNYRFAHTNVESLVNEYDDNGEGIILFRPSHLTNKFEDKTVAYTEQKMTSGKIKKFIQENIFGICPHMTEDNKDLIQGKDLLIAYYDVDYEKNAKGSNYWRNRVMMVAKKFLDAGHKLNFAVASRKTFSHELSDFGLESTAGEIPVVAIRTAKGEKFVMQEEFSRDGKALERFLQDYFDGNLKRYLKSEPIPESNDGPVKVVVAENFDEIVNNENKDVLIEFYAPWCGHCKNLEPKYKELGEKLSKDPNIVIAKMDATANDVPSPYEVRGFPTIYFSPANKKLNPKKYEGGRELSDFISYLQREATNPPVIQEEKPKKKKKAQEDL
# UniProt Q99985, sequence (Q99985 whole entry): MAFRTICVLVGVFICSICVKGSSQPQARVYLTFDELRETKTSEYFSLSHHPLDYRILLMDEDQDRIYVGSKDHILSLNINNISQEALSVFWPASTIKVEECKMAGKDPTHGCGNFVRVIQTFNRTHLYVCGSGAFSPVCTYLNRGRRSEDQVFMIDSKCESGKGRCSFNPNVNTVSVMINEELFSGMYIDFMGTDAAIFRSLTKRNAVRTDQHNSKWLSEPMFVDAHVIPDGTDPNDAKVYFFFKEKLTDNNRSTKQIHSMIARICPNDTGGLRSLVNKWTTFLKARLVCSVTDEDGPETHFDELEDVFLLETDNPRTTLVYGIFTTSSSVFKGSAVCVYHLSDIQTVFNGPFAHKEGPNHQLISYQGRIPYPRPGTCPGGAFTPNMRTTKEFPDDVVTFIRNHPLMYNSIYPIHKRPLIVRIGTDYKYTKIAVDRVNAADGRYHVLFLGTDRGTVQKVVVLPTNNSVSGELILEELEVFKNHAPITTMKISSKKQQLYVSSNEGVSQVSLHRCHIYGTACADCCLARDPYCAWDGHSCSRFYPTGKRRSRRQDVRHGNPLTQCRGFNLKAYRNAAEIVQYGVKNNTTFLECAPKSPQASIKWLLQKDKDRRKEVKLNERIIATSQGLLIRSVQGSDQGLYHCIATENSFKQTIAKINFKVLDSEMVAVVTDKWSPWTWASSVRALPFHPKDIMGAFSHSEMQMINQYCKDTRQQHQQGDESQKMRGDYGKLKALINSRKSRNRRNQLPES
# UniProt Q9P0L0, sequence (Q9P0L0 whole entry): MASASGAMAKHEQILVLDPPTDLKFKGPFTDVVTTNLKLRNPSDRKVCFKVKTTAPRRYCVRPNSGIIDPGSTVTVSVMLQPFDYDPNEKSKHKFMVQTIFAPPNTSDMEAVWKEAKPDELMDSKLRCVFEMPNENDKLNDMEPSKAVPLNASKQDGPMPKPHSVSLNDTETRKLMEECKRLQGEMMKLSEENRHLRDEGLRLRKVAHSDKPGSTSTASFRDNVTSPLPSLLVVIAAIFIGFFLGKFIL
row,Target,lysine labeling ratio R10:1
1,FLNA (lysine site: K1801) (UniProt P21333),3.7
2,VASN (lysine site: K506) (UniProt Q6EMK4),5.1
3,VAPA (lysine site: K174) (UniProt Q9P0L0),1.89 (active)
4,KRT18 (lysine site: K372) (UniProt P05783),2.29
5,AXL (lysine site: K211) (UniProt P30530),2.55
6,PVR (lysine site: K153) (UniProt P15151),4.25
7,PLS3 (lysine site: K59) (UniProt P13797),1.41 (active)
8,P4HB (lysine site: K309) (UniProt P07237),1.42 (active)
9,PPL (lysine site: K1339) (UniProt O60437),1.34 (active)
10,RDX (lysine site: K363) (UniProt P35241),1.44 (active)
11,IGF2R (lysine site: K1579) (UniProt P11717),0.605 (active)
12,CYR61 (lysine site: K208) (UniProt O00622),2.96
13,UniProt Q6NZI2 (lysine site: K299),4.52
14,KIAA1549 (lysine site: K1262) (UniProt Q9HCM3),0.805 (active)
15,L1CAM (lysine site: K180) (UniProt P32004),1.59 (active)
16,HSPA9 (lysine site: K394) (UniProt P38646),3.32
17,RPS19 (lysine site: K43) (UniProt P39019),0.56 (active)
18,FLNA (lysine site: K1593) (UniProt P21333),2.69
19,CDH2 (lysine site: K448) (UniProt P19022),3.81
20,CACNA2D1 (lysine site: K88) (UniProt P54289),1.78 (active)

row,Target,lysine labeling ratio R10:1
1,SLC39A6 (lysine site: K143) (UniProt Q13433),4.18
2,SPTAN1 (lysine site: K274) (UniProt Q13813),2.28
3,UniProt P46781 (lysine site: K66),2.63
4,ROBO1 (lysine site: K516) (UniProt Q9Y6N7),4.56
5,ILF3 (lysine site: K535) (UniProt Q12906),0.982 (active)
6,UniProt Q15149 (lysine site: K1150),3.29
7,PDIA3 (lysine site: K274) (UniProt P30101),3.59
8,UniProt Q15149 (lysine site: K2255),4.45
9,ANPEP (lysine site: K923) (UniProt P15144),2.33
10,SERPINH1 (lysine site: K410) (UniProt P50454),4.84
11,ACSL3 (lysine site: K222) (UniProt O95573),2.52
12,SEMA3C (lysine site: K613) (UniProt Q99985),5.77
13,FLNA (lysine site: K523) (UniProt P21333),3.84
14,UniProt P61106 (lysine site: K193),3.57
15,CCT8 (lysine site: K440) (UniProt P50990),2.29
16,FLNB (lysine site: K681) (UniProt O75369),2.09
17,UniProt P48060 (lysine site: K200),3.31
18,ANXA7 (lysine site: K268) (UniProt P20073),2.89
19,UniProt Q99623 (lysine site: K262),3.03
20,HNRNPM (lysine site: K48) (UniProt P52272),4.62
